# Unmarked numbers belong to inactive results. Where a call stands in place of a potency, no number is given. For part of these data: Potency and affinity values are given separately. Calls of active or inactive are those of the source. Unless noted, how the calls were made is not given here.
# Tests used:
# [1] = antimalarial activity against Dd2 strain (AID 2302;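 active means growth inhibition above 50% at the single 2 µM test dose, taken to imply half-maximal potency below 2 µM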); conditions: P. falciparum Dd2 in RBCs, LDH growth readout, 72 h; at 2 µM; hits give high values
# [2] = human hepatoma cell viability loss – ATP luminescence, cytotoxicity control for P. falciparum antimalarial project, primary screen (AID 2303;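 active means inhibition above 50%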); conditions: HepG2 viability, 24-48 h, at 10 µM, hits give high values
# [3] = target: L-lactate dehydrogenase (Plasmodium falciparum (isolate CDC / Honduras)) (UniProt Q27743); test: PfLDH activity inhibition – cell lysate, 3D7 strain, counter-screen for P. falciparum growth inhibition project (AID 2304); conditions: P. falciparum 3D7 crude extract, LDH APAD/NBT absorbance; at 2 µM; hits give high values
# [4] = inhibition of 3D7 malaria parasite growth – strain 3D7 (AID 2306); conditions: P. falciparum 3D7 erythrocytic growth, LDH absorbance, 72 h; at 2 µM; hits give high values
# [5] = target: Calcium-dependent protein kinase 1 (Plasmodium falciparum (isolate 3D7)) (UniProt P62344); test: PfCDPK1 kinase inhibitors, biochemical, TCAMS library (AID 1159585; cut-off not given, nearly all actives have IC50 up to about 0.98 µM;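 further: inhibitors leave more ATP so luminescence rises with inhibition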); conditions: recombinant PfCDPK1, Kinase-Glo ATP depletion luminescence
# [6] = target: Plasmodium falciparum protein kinase 6 (PK6, PF3D7_1337100) (UniProt Q8IDW1); test: PfPK6 kinase inhibitors, biochemical, TCAMS library (AID 1159586); conditions: recombinant PfPK6, Kinase-Glo ATP depletion luminescence
# [7] = target: Protein kinase 7 (PK7), Plasmodium falciparum 3D7 (PF3D7_0213400) (UniProt Q7YTF7); test: inhibition of Plasmodium PK7 catalytic activity – biochemical, TCAMS antimalarial set, Kinase-Glo luminescence (AID 1159587); conditions: recombinant PfPK7, Kinase-Glo ATP depletion luminescence
# [8] = target: Calcium-dependent protein kinase 4 (Plasmodium falciparum (isolate 3D7)) (UniProt Q8IBS5); test: PfCDPK4 kinase inhibitors, biochemical, TCAMS library (AID 1159588; cut-off not given, nearly all actives have IC50 up to about 0.91 µM); conditions: recombinant PfCDPK4, Kinase-Glo ATP depletion luminescence
# Chain of Calcium-dependent protein kinase 4 (Plasmodium falciparum (isolate 3D7)) (Q8IBS5 whole entry, looked up): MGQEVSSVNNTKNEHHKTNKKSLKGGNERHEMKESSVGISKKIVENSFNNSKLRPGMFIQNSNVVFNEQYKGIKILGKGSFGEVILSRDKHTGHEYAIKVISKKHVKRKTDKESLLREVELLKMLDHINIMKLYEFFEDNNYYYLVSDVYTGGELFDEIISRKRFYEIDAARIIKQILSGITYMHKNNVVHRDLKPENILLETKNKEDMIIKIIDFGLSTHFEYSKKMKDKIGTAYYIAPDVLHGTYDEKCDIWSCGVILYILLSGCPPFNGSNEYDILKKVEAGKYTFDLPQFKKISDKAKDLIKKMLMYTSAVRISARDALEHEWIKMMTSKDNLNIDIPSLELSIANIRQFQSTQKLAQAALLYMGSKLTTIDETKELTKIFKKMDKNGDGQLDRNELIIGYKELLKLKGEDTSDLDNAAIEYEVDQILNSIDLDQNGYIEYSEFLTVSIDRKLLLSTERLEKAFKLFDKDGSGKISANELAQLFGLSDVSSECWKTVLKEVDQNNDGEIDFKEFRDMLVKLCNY
# Chain of L-lactate dehydrogenase (Plasmodium falciparum (isolate CDC / Honduras)) (Q27743 whole entry, looked up): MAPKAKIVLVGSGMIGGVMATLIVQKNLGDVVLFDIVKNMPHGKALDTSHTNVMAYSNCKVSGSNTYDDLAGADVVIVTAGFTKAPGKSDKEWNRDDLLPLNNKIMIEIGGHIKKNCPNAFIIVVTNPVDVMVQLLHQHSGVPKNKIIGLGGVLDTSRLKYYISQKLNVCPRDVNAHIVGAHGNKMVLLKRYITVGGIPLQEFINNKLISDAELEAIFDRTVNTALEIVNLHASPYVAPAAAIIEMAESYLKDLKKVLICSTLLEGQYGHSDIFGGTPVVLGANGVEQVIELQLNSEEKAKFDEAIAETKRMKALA
# Chain of Plasmodium falciparum protein kinase 6 (PK6, PF3D7_1337100) (Q8IDW1 1-305): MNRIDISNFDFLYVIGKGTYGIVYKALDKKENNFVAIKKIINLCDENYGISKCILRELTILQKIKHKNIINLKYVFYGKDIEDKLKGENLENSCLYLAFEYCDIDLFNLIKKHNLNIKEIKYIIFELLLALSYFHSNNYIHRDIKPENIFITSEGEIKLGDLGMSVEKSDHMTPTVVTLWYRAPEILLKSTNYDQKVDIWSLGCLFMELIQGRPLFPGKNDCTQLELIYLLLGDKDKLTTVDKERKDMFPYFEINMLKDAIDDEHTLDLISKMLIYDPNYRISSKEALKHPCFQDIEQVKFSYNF
# Chain of Protein kinase 7 (PK7), Plasmodium falciparum 3D7 (PF3D7_0213400) (Q7YTF7 1-343): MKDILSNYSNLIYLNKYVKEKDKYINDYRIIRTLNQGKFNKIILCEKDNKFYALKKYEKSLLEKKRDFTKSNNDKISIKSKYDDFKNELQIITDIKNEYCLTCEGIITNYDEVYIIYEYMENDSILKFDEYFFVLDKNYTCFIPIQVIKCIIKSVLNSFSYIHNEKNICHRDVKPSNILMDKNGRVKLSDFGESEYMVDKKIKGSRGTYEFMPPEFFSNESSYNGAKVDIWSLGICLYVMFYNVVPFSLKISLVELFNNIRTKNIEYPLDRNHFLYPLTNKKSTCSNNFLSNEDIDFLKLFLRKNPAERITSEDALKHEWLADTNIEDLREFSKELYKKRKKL
# Chain of Calcium-dependent protein kinase 1 (Plasmodium falciparum (isolate 3D7)) (P62344 whole entry, looked up): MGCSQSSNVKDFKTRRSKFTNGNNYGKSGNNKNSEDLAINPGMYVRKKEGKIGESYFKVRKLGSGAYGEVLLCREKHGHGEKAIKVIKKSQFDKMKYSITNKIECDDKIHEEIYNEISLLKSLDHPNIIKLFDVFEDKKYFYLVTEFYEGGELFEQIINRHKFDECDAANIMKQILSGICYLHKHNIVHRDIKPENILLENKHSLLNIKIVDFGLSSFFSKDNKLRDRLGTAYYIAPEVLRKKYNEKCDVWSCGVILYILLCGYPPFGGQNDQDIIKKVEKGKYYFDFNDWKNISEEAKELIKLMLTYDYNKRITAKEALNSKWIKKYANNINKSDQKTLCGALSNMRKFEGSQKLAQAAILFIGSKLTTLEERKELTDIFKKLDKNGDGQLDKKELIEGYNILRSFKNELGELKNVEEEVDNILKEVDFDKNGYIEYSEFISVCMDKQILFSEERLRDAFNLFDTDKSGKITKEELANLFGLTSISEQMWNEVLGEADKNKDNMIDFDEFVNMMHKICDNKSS
Structure (SMILES),growth inhibition [1],inhibition [2],inhibition [3] [%],growth inhibition [4],outcome [5],outcome [6],outcome [7],outcome [8]
S=C(NCCCCCN1CCC(c2c[nH]c3ccccc23)CC1)Nc1ccc(Cl)c(Cl)c1,31%,89% (active),-3,101% (active),inactive,inactive,inactive,inactive
CN1CCN(CCCN(Cc2cccc(-c3ccc(CNC4CCCC4)cc3)c2)C(=O)/C=C/c2ccccc2)CC1,96% (active),62% (active),-2,98% (active),inactive,inactive,inactive,inactive
COc1cc(Cc2cnc(N)nc2N)cc(OCCCOc2ccccc2)c1OC,2%,7%,-4,94% (active),inactive,inactive,inactive,inactive
